Assay results taken from PubChem BioAssay (Tox21).
Records with an inconclusive call do not appear. Activity calls are given as the source filed them. Unless noted, the call rests on the fitted dose curve; in most records, active means well fitted curve in the direction sought with a large enough effect in the repeat runs; inconclusive means weak or mixed curves; inactive means no such curve, though single readings can be large; an effect the other way counts as inactive or inconclusive.

Columns and labels:
[1] = qHTS assay to identify small molecule antagonists of the estrogen related receptor (ERR) signaling pathway from Tox21 library - cell viability counter screen (AID 1224834); further: nearly all actives have a fitted effect of over 30% in size
Outline: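 ERR cells, 2,000/well; 6 h settle at 37 C/5% CO2; pin-tool compound transfer in DMSO; 17.5 h at 37 C; CellTiter-Fluor, 30 min; fluorescence intensity.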

[2] = target: Luciferin 4-monooxygenase (Photinus pyralis) (UniProt P08659); experiment: qHTS assay to identify small molecule inhibitors of firefly luciferase (AID 1224835); further: series mostly up to about 120 µM; nearly all actives have a fitted effect of over 25% in size
Sequence of Luciferin 4-monooxygenase (Photinus pyralis) (P08659 whole entry, looked up): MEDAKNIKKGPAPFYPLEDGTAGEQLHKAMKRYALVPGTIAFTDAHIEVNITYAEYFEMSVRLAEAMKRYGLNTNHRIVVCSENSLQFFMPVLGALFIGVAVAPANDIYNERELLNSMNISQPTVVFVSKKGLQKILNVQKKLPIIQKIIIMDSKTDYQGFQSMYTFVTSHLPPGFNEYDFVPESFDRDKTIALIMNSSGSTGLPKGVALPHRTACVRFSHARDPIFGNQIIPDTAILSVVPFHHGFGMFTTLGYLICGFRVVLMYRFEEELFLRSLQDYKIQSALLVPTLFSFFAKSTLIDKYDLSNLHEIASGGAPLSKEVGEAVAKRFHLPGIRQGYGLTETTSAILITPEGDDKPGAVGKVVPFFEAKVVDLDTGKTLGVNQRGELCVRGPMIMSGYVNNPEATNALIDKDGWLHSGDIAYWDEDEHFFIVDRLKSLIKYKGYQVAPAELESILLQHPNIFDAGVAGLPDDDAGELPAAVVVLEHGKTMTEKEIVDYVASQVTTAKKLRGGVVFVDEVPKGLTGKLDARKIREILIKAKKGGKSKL
Outline: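 Inhibition of purified Photinus luciferase is measured by luminescence. Substrate levels (D-luciferin, ATP) sit at their KM values. Each compound is tested in a concentration series.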

[3] = qHTS assay to identify small molecule agonists of the constitutive androstane receptor (CAR) signaling pathway - cell viability counter screen (AID 1224836); further: series mostly up to about 92 µM; nearly all actives have a fitted effect of over 45% in size
Outline: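 Compound titrations (15 concentrations) went onto HepG2-CYP2B6-hCAR cells 4 h after seeding, alongside PK11195 at a final 0.75 uM; a 23 h, 37 C/5% CO2 incubation preceded CellTiter-Fluor viability measurement.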

[4] = qHTS assay to identify small molecule antagonists of the constitutive androstane receptor (CAR) signaling pathway - cell viability counter screen (AID 1224837); further: series mostly up to about 92 µM; nearly all actives have a fitted effect of over 45% in size
Outline: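 Viability was measured with CellTiter-Fluor in a HepG2 line carrying stably transfected hCAR and a CYP2B6-2.2kb construct. Cells were exposed for 23 hr at 37 C to 15 compound concentrations with 50 nM CITCO as agonist.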

[5] = target: Nuclear receptor subfamily 1 group I member 3 (Homo sapiens) (UniProt Q14994); experiment: qHTS assay to identify small molecule antagonists of the constitutive androstane receptor (CAR) signaling pathway (AID 1224838);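 further: HepG2 cells stably expressing hCAR with CYP2B6 luciferase reporter stimulated by CITCO; nearly all actives have a fitted effect of over 40% in size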
Sequence of Nuclear receptor subfamily 1 group I member 3 (Homo sapiens) (Q14994 whole entry, looked up): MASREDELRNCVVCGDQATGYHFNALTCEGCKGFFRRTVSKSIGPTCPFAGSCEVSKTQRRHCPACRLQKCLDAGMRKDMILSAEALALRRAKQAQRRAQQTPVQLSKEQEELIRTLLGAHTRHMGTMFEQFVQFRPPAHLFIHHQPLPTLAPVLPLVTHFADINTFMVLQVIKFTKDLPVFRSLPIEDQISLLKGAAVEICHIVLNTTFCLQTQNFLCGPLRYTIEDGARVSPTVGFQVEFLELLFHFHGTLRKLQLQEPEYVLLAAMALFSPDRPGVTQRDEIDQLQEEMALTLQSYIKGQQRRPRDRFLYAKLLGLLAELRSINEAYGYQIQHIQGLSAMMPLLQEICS
Outline: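 Antagonist mode used CITCO at a final 50 nM to activate CAR in human hepatoma HepG2 cells carrying stable hCAR and a 2.2 kb CYP2B6 promoter-luciferase construct. Compounds were tested at 15 concentrations over 24 h, with luminescence as the end point.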

[6] = target: Nuclear receptor subfamily 1 group I member 3 (Homo sapiens) (UniProt Q14994); experiment: qHTS assay to identify small molecule agonists of the constitutive androstane receptor (CAR) signaling pathway (AID 1224839); further: series mostly up to about 92 µM; nearly all actives have a fitted effect of over 15% in size
Outline: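 In this screen, CAR-driven CYP2B6 promoter activity is measured by luminescence in HepG2-CYP2B6-hCAR cells after 24 h with test compounds and 0.75 uM PK11195 (final concentration).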

[7] = qHTS assay to identify small molecule antagonists of the estrogen related receptor signaling pathway with the pleiotropic PPARgamma coactivator (PGC) from Tox21 10K library - cell viability counter screen (AID 1224840; active means well fitted cell-killing curve with a large enough effect in the repeat runs, not every such curve was filed as active; further: nearly all actives have a fitted effect of over 40% in size)
Outline: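 Multiplexed viability counter screen in the PGC/ERR cell line: cells treated with DMSO-dissolved compounds for 17.5 hours at 37 C, then viability measured as CellTiter-Fluor fluorescence.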

[8] = qHTS assay to identify small molecule antagonists of the estrogen related receptor signaling pathway with the pleiotropic PPARgamma coactivator (PGC) from Tox21 10K library (AID 1224841; call rule not given here; further: series mostly up to about 92 µM; actives are mostly falling curves and most rising ones were filed inactive; nearly all actives have a fitted effect of over 50% in size)
Outline: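 Steps: plate 2,000 PGC/ERR cells per well; incubate 6 h at 37 C with 5% CO2; transfer compounds from DMSO stocks by pin tool; incubate 18 h at 37 C; add One-Glo; measure luminescence 30 min later.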

[9] = qHTS assay to identify small molecule agonists of the estrogen related receptor signaling pathway with the pleiotropic PPARgamma coactivator (PGC) from Tox21 10K library (AID 1224842); further: nearly all actives have a fitted effect of over 15% in size
Outline: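 Luminescence from One-Glo (30 min, room temperature) measured after PGC/ERR cells had 18 h at 37 C with pinned compound (23 nL in DMSO). Cells had been seeded at 2,000 per well and pre-incubated 6 h.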
On the % scale 0 is the no-effect control and ±100 the full control effect.

O=C1CC2CC1C1CCCC21 (stereo unspecified)
inactive: Potency [1] | Potency [2] | Potency [3] | Potency [4] | Potency [5] | Potency [6] | Potency [7] | Potency [8] | outcome [9]

Cc1cc(O)cc2c1O[C@](C)(CCC[C@H](C)CCC[C@H](C)CCCC(C)C)CC2
inactive: Potency [1] | Potency [2] | Potency [3] | Potency [4] | Potency [5] | Potency [6] | Potency [7] | Potency [8] | outcome [9]

FC(F)OC(Cl)C(F)(F)F (stereo unspecified)
inactive: Potency [1] | Potency [2] | Potency [3] | Potency [4] | Potency [5] | Potency [6] | Potency [7] | Potency [8] | outcome [9]

NC(=O)Nc1ccccc1
inactive: Potency [1] | Potency [2] | Potency [3] | Potency [4] | Potency [5] | Potency [6] | Potency [7] | Potency [8] | outcome [9]

O=C(O)Cc1ccc(CCNS(=O)(=O)c2ccc(Cl)cc2)cc1
inactive: Potency [1] | Potency [2] | Potency [3] | Potency [4] | Potency [5] | Potency [6] | Potency [7] | Potency [8] | outcome [9]

Cc1c(NC(C)C)c(=O)n(-c2ccccc2)n1C
inactive: Potency [1] | Potency [2] | Potency [3] | Potency [4] | Potency [5] | Potency [6] | Potency [7] | Potency [8] | outcome [9]

O=C1OC(=O)C2CCCCC12 (stereo unspecified)
inactive: Potency [1] | Potency [2] | Potency [3] | Potency [4] | Potency [5] | Potency [6] | Potency [7] | Potency [8] | outcome [9]

CC/C=C\CC/C=C/CO
inactive: Potency [1] | Potency [2] | Potency [3] | Potency [4] | Potency [5] | Potency [6] | Potency [7] | Potency [8] | outcome [9]

CCCCCCCCCCCCCC=O
inactive: viability change, negative = cytotoxic [1] 1.13% [at 8.39 µM] | activity change, negative = inhibition [2] 3.28% [at 10.5 µM] | viability change, negative = cytotoxic [3] -0.0726% [at 8.39 µM] | activity change, negative = cytotoxicity [4] 6.66% [at 8.39 µM] | activity, negative = inhibition [5] -13.4% [at 8.39 µM] | activation [6] -0.0217% [at 8.39 µM] | viability change, negative = cytotoxic [7] 5.18% [at 8.39 µM] | activity, negative = inhibition [8] 11.8% [at 8.39 µM] | activation [9] -0.504% [at 8.39 µM]

CO[C@]12C[C@@H](COC(=O)c3cncc(Br)c3)CN(C)[C@@H]1Cc1cn(C)c3cccc2c13
inactive: Potency [1] | Potency [2] | Potency [3] | Potency [4] | Potency [5] | Potency [6] | Potency [7] | Potency [8] | outcome [9]

CCO[Si](CCC1CCC2OC2C1)(OCC)OCC (stereo unspecified)
inactive: Potency [1] | Potency [2] | Potency [3] | Potency [4] | Potency [5] | Potency [6] | Potency [7] | Potency [8] | outcome [9]

CCC(C)S (stereo unspecified)
inactive: viability change, negative = cytotoxic [1] 1.27% [at 3.27 µM] | activity change, negative = inhibition [2] 5.34% [at 4.07 µM] | viability change, negative = cytotoxic [3] 6.36% [at 3.27 µM] | activity change, negative = cytotoxicity [4] 4.49% [at 3.26 µM] | activity, negative = inhibition [5] -7.32% [at 3.26 µM] | activation [6] 0.262% [at 3.27 µM] | viability change, negative = cytotoxic [7] 2.53% [at 3.27 µM] | activity, negative = inhibition [8] 1.33% [at 3.27 µM] | activation [9] 0.822% [at 3.27 µM]

CN1N=C(C(N)=O)CCC1=O
inactive: Potency [1] | Potency [2] | Potency [3] | Potency [4] | Potency [5] | Potency [6] | Potency [7] | Potency [8] | outcome [9]

CCc1cccc2c(CCO)c[nH]c12
inactive: Potency [1] | Potency [2] | Potency [3] | Potency [4] | Potency [5] | Potency [6] | Potency [7] | outcome [9]

COC(=O)CC(C)=O
inactive: Potency [1] | Potency [2] | Potency [3] | Potency [4] | Potency [5] | Potency [6] | Potency [7] | outcome [9]

COc1cc(C(=O)N2CCCCCCC2)cc(OC)c1OC
inactive: Potency [1] | Potency [2] | Potency [3] | Potency [4] | Potency [5] | Potency [6] | Potency [7] | Potency [8] | outcome [9]

C=C[Si](OC(=C)C)(OC(=C)C)OC(=C)C
inactive: Potency [1] | Potency [2] | Potency [3] | Potency [4] | Potency [5] | Potency [6] | Potency [7] | Potency [8] | outcome [9]

C=COCC1CCC(CO)CC1 (stereo unspecified)
inactive: Potency [1] | Potency [2] | Potency [3] | Potency [4] | Potency [5] | Potency [6] | Potency [7] | Potency [8] | outcome [9]

C=C(C)CS(=O)(=O)O
inactive: Potency [1] | Potency [2] | Potency [3] | Potency [4] | Potency [5] | Potency [6] | Potency [7] | Potency [8] | outcome [9]

CCc1nccnc1CC
inactive: viability change, negative = cytotoxic [1] 6.79% [at 19 µM] | activity change, negative = inhibition [2] 1.9% [at 23.6 µM] | viability change, negative = cytotoxic [3] 4.25% [at 19 µM] | activity change, negative = cytotoxicity [4] -1.21% [at 19 µM] | activity, negative = inhibition [5] -16.5% [at 19 µM] | activation [6] -0.0673% [at 19 µM] | viability change, negative = cytotoxic [7] 1.05% [at 19 µM] | activation [9] 1.3% [at 19 µM]

CC1=CC(C)C(C=O)CC1 (stereo unspecified)
inactive: Potency [1] | Potency [2] | Potency [3] | Potency [4] | Potency [5] | Potency [6] | Potency [7] | Potency [8] | outcome [9]

CN(C(=O)c1c(O)c2ccccc2n(C)c1=O)c1ccccc1
inactive: Potency [1] | Potency [2] | Potency [3] | Potency [4] | Potency [5] | Potency [6] | Potency [7] | Potency [8] | outcome [9]

OC1CCCCC1c1ccccc1 (stereo unspecified)
inactive: Potency [1] | Potency [2] | Potency [3] | Potency [4] | Potency [5] | Potency [6] | Potency [7] | Potency [8] | outcome [9]

O=S(O)CO
inactive: Potency [1] | Potency [2] | Potency [3] | Potency [4] | Potency [5] | Potency [6] | Potency [7] | Potency [8] | outcome [9]

CCCCC(CC)COC(=O)c1ccccc1O (stereo unspecified)
inactive: Potency [1] | Potency [2] | Potency [3] | Potency [4] | Potency [5] | Potency [6] | Potency [7] | outcome [9]
